According to PubChem BioAssay (NCATS):
Results filed as inconclusive are left out. Values without a mark were called inactive. Activity calls are given as the source filed them. The call rests on the fitted dose curve; in most records, active means well fitted inhibition curve with a large enough effect; inconclusive means small, poorly fitted or top-dose-only effect; inactive means flat fitted curve, though single readings scatter.

Test system: CRL-7250
Assay: Cytotoxic Profiling of Annotated Libraries Using Quantitative High-Throughput Screening (AID 1296008); further: nearly all actives have a fitted effect of over 60% in size
Settings: Five cell lines viability, CellTiter-Glo ATP luminescence, 48-72 h; max response: hits give low values
Summary of the method: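 Compounds were pin-transferred onto cells and incubated 48 or 72 hr at 37 degree Celsius, 95% humidity. CellTiter-Glo was added, plates sat 10 min at room temperature, then ATP-coupled luminescence was imaged as the viability read-out.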
On the % scale 0 is the no-effect control and ±100 the full control effect; potency means the concentration at half of the fitted maximal effect.

Structure (SMILES)	Potency	max response	outcome
CC[C@]1(O)CC2CN(CCc3c([nH]c4ccccc34)[C@@](C(=O)OC)(c3cc4c(cc3OC)N(C=O)[C@H]3[C@@](O)(C(=O)OC)[C@H](OC(C)=O)[C@]5(CC)C=CCN6CC[C@]43[C@@H]65)C2)C1 (some centres not stated)	0.064 µM (active)		
Cc1ccc(S(=O)(=O)c2ccc([N+](=O)[O-])o2)cc1	5.8 µM (active)		
CC(=O)O[C@@H]1[C@@H](O)[C@H](C)O[C@@H](O[C@H]2[C@@H]3C=CO[C@@H](O[C@@H]4O[C@H](CO)[C@@H](O)[C@H](O)[C@H]4O)[C@@H]3[C@@]3(CO)O[C@@H]23)[C@@H]1OC(=O)/C=C/c1ccccc1		-1.26%	
COc1ccc(C2(O)CCC(N3CC[C@@H](NC(=O)CNC(=O)c4cccc(C(F)(F)F)c4)C3)CC2)cn1 (some centres not stated)		-18%	
CNS(=O)(=O)CC1CCC(N(C)c2ncnc3[nH]ccc23)CC1 (configuration not stated)		2.42%	
C=C1CCC2C(C)(C)C(O)CCC2(C)C1CCC(C)CCOC(C)=O (configuration not stated)			inactive
CC(=O)NC1C(OC(C)(C)C2CCC3(C)C=C(C4CCC5C4(C)CC(O)C4OC(C(C)(C)O)CCC45C)CCC3O2)OC(CO)C(O)C1O (configuration not stated)		0.702%	
CC(=O)O[C@H]1C[C@@](O)(C(C)C)C2[C@@H](OC(=O)c3ccc(O)cc3)C[C@@]3(C)O[C@H]3C[C@]21C (some centres not stated)		-0.746%	
NC(=O)c1cccc(-c2cc(OC(=O)NC3CCCCC3)ccc2O)c1		2.23%	
CC1OC(OC2C(OC3C(O[C@H]4CC[C@@]5(C)C(CC[C@]6(C)C5C(=O)C=C5C7CC(C)(C)CC(O)[C@]7(C)CC[C@]56C)C4(C)C)OC(C(=O)O)C(O)C3O)OCC(O)C2O)C(O)C(O)C1O (some centres not stated)		-0.894%	
C=CC(C)(CC/C=C(\C)C(=O)OC)OC1OC(COC(=O)CC(C)(O)CC(=O)O)C(OC2OC(CO)C(O)C(O)C2O)C(O)C1O (configuration not stated)			inactive
COc1ccccc1Oc1ccc(N(Cc2cccnc2)S(=O)(=O)CC(F)(F)F)cc1		-7.01%	
COc1cc(C(=O)NC2CCN(C)CC2)ccc1Nc1ncc2c(n1)N(C1CCCC1)CC(F)(F)C(=O)N2C	2.31 µM (active)		
C=CC(C)(C)c1[nH]c2ccccc2c1C[C@@H]1NC(=O)[C@H](Cc2c[nH]c3ccccc23)NC1=O		3.43%	
COC(=O)C1(C)CCC2(C(=O)O)CCC3(C)C(=CCC4C5(C)CC(O)C(OC6OCC(O)C(O)C6O)C(C)(CO)C5CCC43C)C2C1 (configuration not stated)		3.48%	
C/C=C/C=C/[C@@H]1O[C@](O)([C@H](CC)C(=O)NC/C=C/C=C(\C)[C@@H](OC)[C@@H](C)C2OC(/C=C/C=C/C=C(\C)C(=O)c3c(O)cc[nH]c3=O)[C@H](O)[C@@H]2O)[C@H](O)[C@H](O)C1(C)C (some centres not stated)		2.59%	
CC1CCC2(C(=O)O)CCC3(C)C(=CCC4C5(C)CCC(OC(=O)/C=C/c6ccccc6)C(C)(C)C5CCC43C)C2C1C (configuration not stated)			inactive
Cc1ccc(Cc2c(C)nc3nc(SCC(=O)NCCN4CCNCC4)nn3c2C)cc1			inactive
CC(=O)OC1CC2(C)C3=CCC4(C)C5C(O)C(O)C(C(C)C)C5(C)CCC4(C)C3CCC2C(C)(C)C1OC1OC(CO)C(O)C(O)C1O (configuration not stated)		-9.78%	
COc1cc(-c2ncn(/C=C\C(=O)OC(C)C)n2)cc(C(F)(F)F)c1	4.11 µM (active)		
CC(c1ncncc1F)C(O)(Cn1cncn1)c1ccc(F)cc1F (configuration not stated)			inactive
CC(O)CO[C@@H]1O[C@H](CO)[C@@H](O)[C@H](O)[C@H]1O (some centres not stated)		-3.19%	
C[C@H](Oc1ccc(S(C)(=O)=O)cc1C(=O)N1CCN(c2ncc(C(F)(F)F)cc2F)CC1)C(F)(F)F			inactive
C=C1CCC2C(C)(COC(C)=O)CCCC2(C)C1CCC(C)CC(=O)O (configuration not stated)		-3%	
COC(=O)C[C@H]1C(C)(C)[C@H](OC(=O)C(C)C)[C@@]2(O)C(=O)[C@]1(C)C1CC[C@]3(C)C(CC(=O)O[C@H]3c3ccoc3)[C@]13O[C@@H]32 (some centres not stated)			inactive
O=C(OC[C@@]1(O)CO[C@@H](O[C@H]2[C@H](Oc3ccc(O)cc3)O[C@H](CO)[C@@H](O)[C@@H]2O)[C@@H]1O)c1ccc(O)cc1			inactive
C=CC(=O)Nc1cc(Nc2nccc(-c3c[nH]c4ccccc34)n2)c(OC)cc1N(C)CCN(C)C	18.4 µM (active)		
